{"source": "the OligoGym collection", "data": [{"target": "KCND2", "assay": "pooled miR-30 sensor sort-seq; sequence = guide strand", "conditions": "shRNA", "values": [{"sequence": "TTGTACTCCTCATAACAGCAGT", "sensor-assay potency score (higher = more potent)": -0.753}, {"sequence": "TTTGTCTGCTCGTTGATTCTGG", "sensor-assay potency score (higher = more potent)": -0.31}, {"sequence": "TTAAAGATCCTGAAGACCCGGA", "sensor-assay potency score (higher = more potent)": 0.918}, {"sequence": "ATTAACAGTTGCAACTTCCATG", "sensor-assay potency score (higher = more potent)": -0.92}, {"sequence": "TTGTGTCGTCGTGAACAGCAGG", "sensor-assay potency score (higher = more potent)": -0.722}, {"sequence": "TTCTGAGGCACAACTCTTCAGT", "sensor-assay potency score (higher = more potent)": -0.605}, {"sequence": "TCAGCGAACAGATAGAACCAAA", "sensor-assay potency score (higher = more potent)": -1.25}, {"sequence": "TTACTGAGTAAACCATTCCGTT", "sensor-assay potency score (higher = more potent)": -1.06}, {"sequence": "TAGAACACCAGGGCCATCGTGC", "sensor-assay potency score (higher = more potent)": -0.481}, {"sequence": "TTGTCTGTCATCACCAGCCCAA", "sensor-assay potency score (higher = more potent)": -0.744}]}, {"target": "KCNE1", "assay": "pooled miR-30 sensor sort-seq; sequence = guide strand", "conditions": "shRNA", "values": [{"sequence": "TTGCCAGGCATCGGACTCGATG", "sensor-assay potency score (higher = more potent)": -1.64}, {"sequence": "TTTAGAGAAACAGTGAAACAGT", "sensor-assay potency score (higher = more potent)": -0.257}, {"sequence": "TTCTTGGAGCGGATGTAGCTCA", "sensor-assay potency score (higher = more potent)": -0.819}, {"sequence": "TCGATGTAGACGTTGAATGGGT", "sensor-assay potency score (higher = more potent)": -0.608}, {"sequence": "TTGTCCTTCTCTTGCCAGGCAT", "sensor-assay potency score (higher = more potent)": -1.07}, {"sequence": "TCAACGACATAGCACGACCTGT", "sensor-assay potency score (higher = more potent)": -0.979}, {"sequence": "TTTTCAACGACATAGCACGACC", "sensor-assay potency score (higher = more potent)": -1.08}, {"sequence": "TTCGAGTGCTCCAGCTTCTTGG", "sensor-assay potency score (higher = more potent)": -0.829}, {"sequence": "TTGTTCTATGGCCAGATGGTTT", "sensor-assay potency score (higher = more potent)": -1.5}, {"sequence": "TAGAGAAACAGTGAAACAGTGT", "sensor-assay potency score (higher = more potent)": 0.334}, {"sequence": "TCGGACTCGATGTAGACGTTGA", "sensor-assay potency score (higher = more potent)": -0.164}, {"sequence": "TCCAGCTTGCCGTCACTGCTGC", "sensor-assay potency score (higher = more potent)": -1.06}]}, {"target": "KCNH5", "assay": "pooled miR-30 sensor sort-seq; sequence = guide strand", "conditions": "shRNA", "values": [{"sequence": "TTACATATCAAAATCCATGTGT", "sensor-assay potency score (higher = more potent)": 0.412}, {"sequence": "TTTCTTCACATCACTGATCTTA", "sensor-assay potency score (higher = more potent)": 0.0331}, {"sequence": "TTTTCTTGTACAGAAGAACTTC", "sensor-assay potency score (higher = more potent)": 0.0958}, {"sequence": "TGAGACACTAAAAATATCCTGA", "sensor-assay potency score (higher = more potent)": 0.518}, {"sequence": "TTCGTGTTTGACTTCCTGCAGT", "sensor-assay potency score (higher = more potent)": -0.357}, {"sequence": "TTCCACTGTCACAAGAATCTGT", "sensor-assay potency score (higher = more potent)": 0.6}, {"sequence": "TAAACAAGACAGCAGATCGATC", "sensor-assay potency score (higher = more potent)": -1.19}, {"sequence": "TTGAACAACGTAATATCCTTGA", "sensor-assay potency score (higher = more potent)": 0.815}, {"sequence": "TTTGAACAACGTAATATCCTTG", "sensor-assay potency score (higher = more potent)": -0.17}, {"sequence": "TTGAACTTCTGGAAGAGCTTTC", "sensor-assay potency score (higher = more potent)": -0.184}, {"sequence": "TATACAAGCAATATCTATGTTT", "sensor-assay potency score (higher = more potent)": -0.652}, {"sequence": "TAGAGTTTTAGGAAGTCCCGTA", "sensor-assay potency score (higher = more potent)": -0.0513}]}, {"target": "KCNJ11", "assay": "pooled miR-30 sensor sort-seq; sequence = guide strand", "conditions": "shRNA", "values": [{"sequence": "TCATCGGCCAGGTAGGAGGTGC", "sensor-assay potency score (higher = more potent)": -0.639}, {"sequence": "TAGTCCACAGAGTAACGTCCGT", "sensor-assay potency score (higher = more potent)": -0.814}, {"sequence": "TTTGACGGTGTTGCCAAACTTG", "sensor-assay potency score (higher = more potent)": -0.73}, {"sequence": "TAGCATAGTGACAAGTGCCTTG", "sensor-assay potency score (higher = more potent)": 0.123}, {"sequence": "TACAATGGGCACAAAGCGCTGG", "sensor-assay potency score (higher = more potent)": 0.352}, {"sequence": "TTGACGGTGTTGCCAAACTTGG", "sensor-assay potency score (higher = more potent)": -1.46}]}]}
